Data on 35 molecules can be found in PubChem BioAssay AID687036 (The Scripps Research Institute Molecular Screening Center, 2013).

Among all 3,300 compounds or so, about 1,400 (42%) were called active.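 The calls were made as follows: active = mean inhibition across replicates above the hit cutoff derived for the earlier primary screen (cut at about 22% in these data); inactive = the rest.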 So high a share suggests a set chosen from earlier hits. Not all results are given here.

For orientation: inhibition means the relative decrease from the control value, in per cent.

For the assay, the target named is Protein arginine N-methyltransferase 1 (Homo sapiens) (UniProt Q99873). Briefly: human PRMT1 activity-probe blockers, retest – biochemical, fluorescence polarization, triplicate, confirmation (AID 687036). To be noted: recombinant His-PRMT1, activity-based probe fluorescence polarization; at 2.79 µM; stronger effect = higher value.
Sequence of Protein arginine N-methyltransferase 1 (Homo sapiens) (Q99873 whole entry, looked up): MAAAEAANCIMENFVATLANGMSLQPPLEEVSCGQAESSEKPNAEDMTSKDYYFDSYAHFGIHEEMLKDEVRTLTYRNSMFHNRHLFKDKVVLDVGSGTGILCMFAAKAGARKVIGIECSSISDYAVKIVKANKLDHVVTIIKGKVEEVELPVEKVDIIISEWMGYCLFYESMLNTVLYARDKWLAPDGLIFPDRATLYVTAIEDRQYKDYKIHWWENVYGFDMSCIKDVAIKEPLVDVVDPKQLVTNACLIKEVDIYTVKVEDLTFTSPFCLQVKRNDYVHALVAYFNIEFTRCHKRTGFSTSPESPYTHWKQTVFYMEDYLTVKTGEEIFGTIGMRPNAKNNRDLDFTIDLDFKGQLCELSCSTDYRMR
For `Cc1cccc(CS(=O)(=O)c2ncc(Cl)c(C(=O)Nc3ccc(F)cc3)n2)c1`, the inhibition is 18.9% (inactive).
On to `Cc1ccnc(-n2sc3ccccc3c2=O)n1`, for which the inhibition was 89.8% (active).
As to `Cc1nnc(SCC2=C(C(=O)O)N3C(=O)C(NC(=O)Cn4nc(C)c(Cl)c4C)C3SC2)s1` (stereo not given), the inhibition is 6.51% (inactive).
For `CCN(CC)CCCC(C)n1c2nc(=O)[nH]c(=O)c-2nc2cc(Cl)ccc21` (stereo not given) the value was 153% (active).
Under `CN(C)C(=S)N=c1ssc(=S)n1Cc1ccco1` stands 15.6% (inactive).
Under `COc1cccc2c1C(=O)c1c(O)c3c(c(O)c1C2=O)CC(O)(C(C)=NNC(=O)c1ccc(Cl)c(Cl)c1)CC3OC1CC(N)C(O)C(C)O1` (stereo not given) stands 159% (active).
For the molecule `O=C(Cc1ccc(-c2ccccc2)cc1)NC(c1ccccc1)c1ccccc1`, the inhibition was 3.32% (inactive).
Under `Cc1cccc(Oc2c([N+](=O)[O-])c(=O)n(C)c3ccccc23)c1` stands 9.75% (inactive); under `CCN1/C(=C/C(=S)Nc2ccccc2)Sc2ccccc21`, 24.8% (active).
Under `Cc1cc2c(c(=O)n1Cc1ccco1)C(c1ccccc1)C(C#N)=C(N)O2` (stereo not given) stands 6.2% (inactive); under `CCCCOC(=O)CNc1nnc(SCC(=O)OCC)[nH]c1=O`, 72.3% (active); under `Cc1ccc(Cc2cnc(N)s2)o1`, -3.79% (inactive).
For the molecule `Cc1nc2sc(C(c3ccco3)N3CCOCC3)c(O)n2n1` (stereo not given), the inhibition was 7.49% (inactive).
For `Cc1cccc(C)c1NC(=O)C(Cl)C(=O)c1ccccc1` (stereo not given) the value was 30% (active); for `COc1ccc(NC(=O)CN(C)C(=O)c2cc(-c3ccc(C)o3)nc3ccccc23)cc1`, 13.6% (inactive); for `S=c1[nH]nc(-c2ccccc2)n1/N=C/c1c[nH]c2ccccc12`, 12.4% (inactive).
With `O=C(CCN1CCc2ccccc2C(O)(c2ccccc2)C1)c1ccc2c(c1)OCCO2` (stereo not given), the inhibition is 38% (active).
Under `COc1ccccc1NC(=O)/C=C/C(N)=O` stands 55.8% (active).
Under `S=c1[nH]nc(-c2ccco2)n1/N=C/c1ccc(Br)s1` stands 13.1% (inactive).
For `CN(C)c1ccc(C(CC(=O)O)C(=O)O)cc1` (stereo not given) the value was 5.11% (inactive).
For `Cc1ccc(SC(CC(=O)c2ccc(C(C)(C)C)cc2)C(=O)O)cc1` (stereo not given), the inhibition is 80.3% (active).
For `CCC(c1nnnn1Cc1ccco1)N(CCc1ccccc1)Cc1cc2ccc(OC)cc2[nH]c1=O` (stereo not given) the value was 5.74% (inactive); for `O=c1/c(=C/c2ccc(CNS(=O)(=O)c3ccccc3)o2)sc2n1CCN=2`, -3.63% (inactive).
For `O=C(Oc1ccccc1C(=S)N1CCCCC1)c1cc([N+](=O)[O-])cc([N+](=O)[O-])c1` the value was 25.5% (active).
`CCN(CC)S(=O)(=O)c1cccc(-c2n[nH]c(=S)n2/N=C/c2ccc(C(=O)OC)cc2)c1`: the inhibition is 65.6% (active).
For `O=S(=O)(c1ccc(Sc2nnc3ccccn23)nc1)N1CCOCC1` the value was -3.1% (inactive); for `Cc1ccccc1CN1C[C@@H]2C[C@@H](c3cn(C)nc3-c3ccccc3)N3CCC[C@@]23C1=O`, 5.9% (inactive); for `COc1ccccc1C(=O)NN1C(=O)C2C3C=CC(O3)C2C1=O` (stereo not given), 8.23% (inactive).
Under `CC(C)(C)NC(=O)COc1ccc(CNc2ccc3[nH]c(=O)[nH]c3c2)cc1` stands 4.62% (inactive).
Turning to `OCCn1c(-c2ccccc2)csc1=Nc1ccccc1`, the inhibition was -0.19% (inactive).
Regarding `COC(=O)c1ccccc1SC1CC(=O)N(c2cccc(C)c2)C1=O` (stereo not given), the inhibition is 23.1% (active).
For `O=C1CC(Sc2ncn[nH]2)C(=O)N1c1ccccc1` (stereo not given), the inhibition is 68.5% (active).
For `Cc1ccc(CNC(=O)CCS(=O)(=O)c2ccc3c(c2)CC(C)N3C(=O)C2CC2)o1` (stereo not given) the value was 5.73% (inactive); for `O=C(CN1C(=O)S/C(=C\c2ccccc2F)C1=O)NCCCn1ccnc1`, -3.11% (inactive); for `Cc1ccc(-c2nn(-c3ccccc3)cc2CN(Cc2ccccc2)C(=O)CCC(=O)O)o1`, 21.8% (active).
